15-hLO inh: inhibitors of human 15-lipoxygenase (ALOX15). P16050. purified 15hLO-1, xylenol orange hydroperoxide absorbance. Potency, µM (titrated, usually from 57.1 µM), without a hit: top-dose activity change, negative = inhibition, hits mostly inhibitors. 74,000 tested, 1.4% active. AID 887; further: potency means the concentration at half of the fitted maximal effect; on the % scale 0 is the no-effect control and ±100 the full control effect; nearly all actives have a fitted effect of over 55% in size
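Hydroperoxide formed from arachidonic acid (50 uM) by purified human 15hLO-1 (40 nM) oxidizes ferrous iron, and the ferric-xylenol orange complex is read at 573 versus 405 nm. Compounds were preincubated 15 min; reaction ran 6 min at room temperature.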
Ub-GFP proteasome: ubiquitin-GFP accumulation via proteasome inhibition. Potency, µM (top dose mostly 45.9 µM), for the others: at the highest dose activation (GFP accumulation), actives largely listed as activators. AID 526. Ubiquitin-GFP reporter cells, proteasome inhibition, GFP fluorescence; response scale: untreated = 0%, 10 µM MG-132 = 100%. 67,000 tested, under 10 active; active means well fitted activation curve with a large enough effect, not every such curve was filed as active; inconclusive means small, poorly fitted or top-dose-only effect, or another doubt; inactive means no such curve, though single readings can be large or run the other way; further: potency means the concentration at half of the fitted maximal effect
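Proteasome blockade was scored as a rise in GFP-expressing U2OS cells carrying a ubiquitin(G76V)-GFP construct, imaged after 4 hr compound treatment at 37 °C across a 46 uM–2.9 nM series.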
GFP derepression: derepresses silenced GFP locus in mouse C127i cells; 68,000 tested, 0.09% active; mouse C127i GFP locus derepression, cytometry, 30 h; Potency, µM (doses to about 46.1 µM), for the others: top-dose GFP derepression (activation); further: % of control where 0% means no effect
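Derepression screen: silenced CMV-GFP reporter in murine C127i cells, 30 h compound incubation at 37 C, washed cells imaged by laser-scanning cytometer to enumerate GFP-expressing objects of 20 to 120 um.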
HBB splice mod: modulators of hemoglobin beta chain splicing | HBB splicing reporter cell assay, activation; EGFP reporter with mutant IVS2-654 intron; response scale: normalised to 500 nM splice-correcting PNA | Potency, µM (top dose mostly 46.1 µM), for the others: top-dose activation, hits mostly activators | 65,000 tested, 0.06% active; further: potency means the concentration at half of the fitted maximal effect; 0% is about no effect
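HeLa cells stably expressing EGFP interrupted by mutant beta-globin intron 2 (IVS2-654), 500/well in 2% FCS. Treated with compound for 2 days at 37C. Splicing correction scored as total well GFP intensity (488 nm excitation, 500-520 nm emission); 500 nM antisense PNA served as control.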
15-hLO-2 inh: 15-hLO-2 (ALOX15B) enzyme inhibition | purified 15hLO-2, xylenol orange hydroperoxide absorbance | Potency, µM (top dose mostly 57.1 µM), for inactives: at the highest dose activity change, negative = inhibition, most hits filed as inhibitors | 110,000 tested, 0.56% active | AID 881; further: potency means the concentration at half of the fitted maximal effect; on the % scale 0 is the no-effect control and ±100 the full control effect; nearly all actives have a fitted effect of over 60% in size
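Purified human 15hLO-2 (50 nM final) preincubated with compounds 15 min at room temperature in 25 mM Hepes pH 7.5, 0.01% Triton X-100, then 45 uM arachidonic acid added for 90 min; hydroperoxide detected via ferrous/xylenol orange, 573/405 nm absorbance ratio.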
Tau fil binding: tau filament binding; Potency, µM (highest dose often 57.1 µM), for inactives: at the highest dose activity change, negative = inhibition; P10636; recombinant tau filaments, thioflavin S fluorescence, 15 h; filaments grown with octadecylsulfate alongside compound; 71,000 tested, 2% active;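 further: potency means the concentration at half of the fitted maximal effect; on the % scale 0 is the no-effect control and ±100 the full control effect; actives lower thioflavin S fluorescence by blocking filaments or displacing dye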
Target sequence (P10636 whole entry, looked up): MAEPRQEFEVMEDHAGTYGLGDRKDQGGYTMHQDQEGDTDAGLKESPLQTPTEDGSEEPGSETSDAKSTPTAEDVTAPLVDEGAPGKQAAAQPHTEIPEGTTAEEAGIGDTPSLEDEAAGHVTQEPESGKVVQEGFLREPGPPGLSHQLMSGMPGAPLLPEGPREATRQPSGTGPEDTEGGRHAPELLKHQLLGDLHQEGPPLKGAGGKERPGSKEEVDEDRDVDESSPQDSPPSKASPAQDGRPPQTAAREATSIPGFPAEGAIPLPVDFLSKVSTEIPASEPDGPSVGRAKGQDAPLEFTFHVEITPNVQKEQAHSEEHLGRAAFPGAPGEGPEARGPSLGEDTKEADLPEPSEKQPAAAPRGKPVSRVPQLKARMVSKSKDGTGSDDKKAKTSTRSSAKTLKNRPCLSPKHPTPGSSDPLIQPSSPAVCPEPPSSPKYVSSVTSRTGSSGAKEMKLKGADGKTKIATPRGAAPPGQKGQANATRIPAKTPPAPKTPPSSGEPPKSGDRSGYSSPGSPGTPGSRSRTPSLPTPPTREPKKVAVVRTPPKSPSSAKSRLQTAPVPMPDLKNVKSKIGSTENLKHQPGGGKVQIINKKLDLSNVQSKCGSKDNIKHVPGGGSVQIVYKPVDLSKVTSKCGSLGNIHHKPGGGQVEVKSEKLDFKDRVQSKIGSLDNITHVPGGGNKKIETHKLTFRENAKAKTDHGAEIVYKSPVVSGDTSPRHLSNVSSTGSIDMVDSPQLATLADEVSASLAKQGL
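His-tagged recombinant human tau (exons 2, 3 and 10 included), 1 uM, was induced to fibrillize by 30 uM sodium octadecylsulfate with compound present. After 15 h at 37 C, thioflavine S fluorescence (ex 450, em 510 nm) was read.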
* marks the source's active call; other numbers are inactive results; u = inconclusive; x = no result shown; [ ] = another dose, or the depositor's remark. An excerpt weighted towards active compounds, which were near 2.3% of everything screened. Unless noted, the call rests on the fitted dose curve; in most records, active means well fitted curve in the direction sought with a large enough effect; inconclusive means small, poorly fitted or top-dose-only effect, or another doubt; inactive means no such curve, though single readings can be large; an effect the other way counts as inactive or inconclusive.

SMILES	15-hLO inh	Ub-GFP proteasome	GFP derepression	HBB splice mod	15-hLO-2 inh	Tau fil binding
CCOC(=O)CSc1cc(=O)n(C)c2cc(Cl)ccc12	13µM*	-13%	9%	0%	4%	0%
Cc1cccn2c(=O)c3cc(C(=O)NCCc4ccccc4)c(=N)n(CCCn4ccnc4)c3nc12	x	x	x	x	52%	x
CCCCCCCCCCCCCC(=O)O	-15%	x	x	-1%	u	-24%
N#CCc1ccccc1[N+](=O)[O-]	-7%	x	x	1%	0%	-2%
CC1(C)CC(=O)C2=C(C1)OC1=C(C(=O)CC(C)(C)C1)C2c1ccc(O)cc1O	3.2µM*	-18%[9.17 µM]	0%	-5%[0.0738 µM]	u	42%[11.4 µM]
CCOc1ccccc1NC(=O)CC1Nc2ccccc2NC1=O (centres undefined)	-3%	3%	-2%	4%	x	-29%
N#CC1=C(SCC(=O)c2ccc(Br)cc2)NC2=C(C(=O)CCC2)C1c1ccco1 (centres undefined)	x	x	2%[20.6 µM]	x	-10%	x
C=CCOC(=O)C(C#N)c1nc2ccccc2nc1N1CCN(Cc2ccccc2)CC1 (centres undefined)	-28%	7%	4%	0%[1.84 µM]	-1%	1.6µM*
COc1cccc(-c2cc(=O)c3cc(O)ccc3o2)c1	6%[25.6 µM]	-9%	-2%[9.22 µM]	x	-4%	32µM*
Cc1nc2nc(-c3ccccc3)cn2nc1C	3%	5%	-1%	-1%	8%	304%
N#Cc1cc(-c2ccccc2)nn1-c1ccccc1	16µM*	-3%	2%	-1%	13%[2.29 µM]	122%
COc1ccc(C(=O)NCC(c2cccnc2)N2CCN(c3ccccc3OC)CC2)cc1OC (centres undefined)	0%	-3%	x	1%	5%	10%
NC(=O)C/C=C\CC(N)=O	11%[11.4 µM]	-1%[9.17 µM]	-6%[9.22 µM]	2%[9.22 µM]	-2%[11.4 µM]	8%[11.4 µM]
N/N=C1/c2ccccc2N[C@H]1OC(=O)Nc1ccccc1	1%[11.4 µM]	-2%[9.17 µM]	3%[9.22 µM]	-1%[9.22 µM]	-4%[11.4 µM]	3.2µM*
Cc1nc(N)c(C#N)c(-c2ccccc2)c1C	-3%	-6%	-2%	-2%	-5%	-16%
COc1ccc(CCNC(=O)CC2Nc3ccccc3NC2=O)cc1 (centres undefined)	-1%	-1%	-3%	0%[57.5 µM]	36%	13µM*
Cc1ccc2nc(NC(=O)CN(C)S(=O)(=O)c3cccc4nsnc34)sc2c1	0%	-7%	2%	3%	8%[2.29 µM]	16µM*
Cc1ccc(-c2cc(C(=O)NC3=NCCS3)c3cc(Br)ccc3n2)o1	13µM*	-1%	u	-1%	u	13µM*
CN(C)CCCn1cc(C2=C(c3c[nH]c4ccccc34)C(=O)NC2=O)c2ccccc21	-7%[25.6 µM]	-9%	0%	x	10%	2µM*
Cc1ccc(-c2csc(NC(=O)c3cccc([N+](=O)[O-])c3)n2)cc1	x	x	x	x	12%	x
COc1ccccc1N1CCN(S(=O)(=O)c2ccc3c4c(cccc24)C(=O)N3)CC1	u	2%	-1%	0%[57.5 µM]	-8%	-30%
Oc1ccc(COCc2ccccc2)c2cccnc12	6%	8%	3.2µM*	x	u	-13%
COc1ccccc1N1CCN(S(=O)(=O)/C=C/c2ccccc2)CC1	x	x	x	x	7%	x
O=c1c(-c2cc(F)cc(F)c2)nc2cnc(N3CCNCC3)nc2n1-c1ccccc1	2%	4%	10%[9.22 µM]	0%	33%	4µM*
C=C(C#N)C(=O)OCC	0%	x	x	1%	-8%	3%
SMILES	15-hLO inh	Ub-GFP proteasome	GFP derepression	HBB splice mod	15-hLO-2 inh	Tau fil binding
CCOC(=O)c1sc(NC(=O)CSc2nc(-c3ccco3)cc(C(F)(F)F)n2)c(C#N)c1C	-3%	4%	1%	x	2%[2.29 µM]	-1%
Cn1c(-c2ccc3c(c2)OCO3)cnc1NCc1cccc(Cl)c1	20µM*	1%	0%	-4%	10%	7%
O=C(NCCCN1CCOCC1)c1ccc(-n2c(=O)c(=O)[nH]c3ccccc32)cc1	0%	x	x	x	x	x
Brc1ccc2c(c1)c1nc3ccccc3nc1n2CCN1CCOCC1	32µM*	0%	3%	0%	x	16µM*
CC(=O)C(Sc1nn(C)c(=S)s1)C(=O)Nc1ccccc1 (centres undefined)	7.9µM*	-3%	-2%	5%[1.84 µM]	u	9%
O[C@H](C[C@@H]1CCCCN1)c1ccc2c(c1)oc1ccccc12	8%[11.4 µM]	-2%[9.17 µM]	1.3µM*	2%[9.22 µM]	9%[11.4 µM]	14%[11.4 µM]
CCC(C)NC(=O)c1ccccc1C(=O)NC(C)CC (centres undefined)	1%	-16%	-3%	0%	-7%	3%
Cc1c(N=C/C=C2\N(C)c3ccccc3C2(C)C)c(=O)n(-c2ccccc2)n1C	-21%	-6%	2%	0%[57.5 µM]	-27%	1µM*
CC(C)(C)c1ccc(-c2nc(C=O)c3ccccn23)cc1	x	x	x	x	-8%	x
Brc1ccc(-c2nc3ncccn3c2NC2CCCCC2)o1	x	x	x	x	-14%	x
CC(=O)c1ccc(N(C)C)cc1	x	x	x	x	1%	x
N#C/C(C(=O)c1ccccc1)=C1/SC=C(N)N1c1ccccc1	16µM*	-5%	15%	7%	u	-4%
S=C(c1ccc(-c2cccc(Cl)c2)o1)N1CCOCC1	u	11%	0%	0%[9.22 µM]	-20%	16µM*

High-throughput results from PubChem.
